Laboratory results as given in PubChem BioAssay (EPA / NIEHS).
Activity calls are given as the source filed them. How the source made its calls: active means hit-call score of the fitted dose curve at least 0.9, where 1 is the maximum; inactive means score below 0.9.

experiment: ATG_AP_1_CIS: Attagene CIS-FACTORIAL HepG2 Assay for human Activator Protein 1 (AP-1) (AID 2282931); details: HepG2 Attagene cis-factorial AP-1 reporter mRNA; actives raise or lower the signal
Description: ATG_CIS is a cell-based, multiplexed-readout assay that uses HepG2, a human liver cell line, with measurements taken at 24 hours after chemical dosing in a 24-well plate.ATG_AP_1_CIS is one of 52 assay component(s) measured or calculated from the ATG_CIS assay. It is designed to make measurements of mRNA induction, a form of inducible reporter, as detected with fluorescence intensity signals by Reverse transcription polymerase chain reaction (RT-PCR) and Capillary electrophoresis technology.Data from the assay component ATG_AP_1_CIS was analyzed into 1 assay endpoint. This assay endpoint, ATG_AP_1_CIS, was analyzed with bidirectional fitting relative to DMSO as the negative control and baseline of activity. Using a type of inducible reporter, measures of mRNA for gain or loss-of-signal activity can be used to understand the reporter gene at the transcription factor-level as they relate to the gene FOS and JUN. Furthermore, this assay endpoint can be referred to as a primary readout, because this assay has produced multiple assay endpoints where this one serves a reporter gene function. To generalize the intended target to other relatable targets, this assay endpoint is annotated to the dna binding intended target family, where the subfamily is basic leucine zipper.
Human liver HepG2 cells are transiently transfected with multiple reporter transcription units (MRTUs) in 6-well plates using FuGene 6 reagent (Roche; 3 ml FuGene/1 mg DNA). The MRTU constructs are regulated by a cis-regulating element (promoter). […] A major difference between the CIS and TRANS system is that in CIS activities of endogenous TFs are measured, whereas the TRANS assay evaluates changes in activities of exogenous, chimeric NR-Gal4 proteins. […] At the end of 24 hour incubation, total RNA was isolated using TriZol reagent (Invitrogen). The isolated RNA is then reverse-transcribed using oligo(dT) primer and Mo-MLV reverse transcriptase (Invitrogen) with DNAse I (Ambion) treatment for 30 min. The one-tenth of the produced cDNA was amplified by PCR using Taq DNA polymerase (Invitrogen) and two reporter sequence-specific primers. The PCR products were fluorescently labeled by primer extension with 6-arboxyfluorescein (6-FAM) 5'-labeled reporter sequence-specific primer (2 min at 95 C, 20 s at 68 C and 10 min at 72 C) and these products were digested with 5U of HpaI (New England Biolabs) for 2h at 37 C. The fragments were purified using Qiaquick PCR columns (Qiagen), analyzed on an ABI 3130xL genetic analyzer (Applied Biosystems) with peak positions identified by using a set of X-rhodamine (ROX)-labeled MapMarker1000 molecular weight standards (BioVentures). The raw capillary electrophoresis data was processed using Attagraph software (Attagene).

Structure (SMILES)	outcome	AC50
O=C(Nc1ccc2c(O)c(N=Nc3ccc(N=Nc4ccc(S(=O)(=O)O)cc4)cc3)c(S(=O)(=O)O)cc2c1)c1ccccc1	inactive	
CCCCCC(C=O)=Cc1ccccc1	inactive	
C=C(C)C(=O)OCCOCCOCCOCCOC(=O)C(=C)C	inactive	
CN(C)c1ccncc1	inactive	
CCCCCCOC(=O)CCC	inactive	
O=C(c1ccccc1)C(O)c1ccccc1 (stereo not given)	inactive	
N#Cc1ccc(CC(=O)c2cccc(C(F)(F)F)c2)cc1	inactive	
Oc1c(Cl)cc(Cl)c(Cl)c1Cc1c(O)c(Cl)cc(Cl)c1Cl	inactive	
Cc1cccc(Nc2ccccc2)c1		139 µM (active)
O=P(O)(O)O	inactive	
Nc1c(S(=O)(=O)O)cc(Br)c2c1C(=O)c1ccccc1C2=O	inactive	
CCCCCCCC(=O)OCC(O)CO (stereo not given)	inactive	
OCc1cccc(Oc2ccccc2)c1	inactive	
O=C(O)c1cccnc1C(=O)O	inactive	
CC(C=O)Cc1ccc(C(C)(C)C)cc1 (stereo not given)	inactive	
COC(C)(C)CCO	inactive	
CC(=O)O[C@H]1C[C@@H]2CC[C@@]1(C)C2(C)C	inactive	
CS(=O)(=O)c1ccc(Cl)cc1	inactive	
O=CCc1ccccc1	inactive	
CCCCCCCC(=O)OCCCCCC	inactive	

Structure (SMILES)	outcome	AC50
CCO/C=C1\N=C(c2ccccc2)OC1=O	inactive	
CS(=O)(=O)OCCCCOS(C)(=O)=O	inactive	
CSc1c(Cl)c(Cl)c(Cl)c(Cl)c1Cl	inactive	
Oc1ccc2cc(SSc3ccc4cc(O)ccc4c3)ccc2c1		100 µM (active)
CC1(C)COCN1	inactive	
CCCN(CCC)S(=O)(=O)c1ccc(C(=O)O)cc1	inactive	
CCCCN(CCCC)C(=O)N(CCCC)CCCC		58.5 µM (active)
O=C(CC(=O)c1ccccc1)c1ccccc1		80.1 µM (active)
C=CCOC(=O)CCCCCC	inactive	
CCOC(=O)C1OC1c1ccccc1 (stereo not given)		43.6 µM (active)
CC(O)C1CCCCC1 (stereo not given)	inactive	
C=CC(=O)OCCC#N	inactive	
COCCOCCOCCO	inactive	
COc1cccc(OC)c1O	inactive	
CCCCCCCCCCCCCCCC(=O)OC/C=C(C)/C=C/C=C(C)/C=C/C1=C(C)CCCC1(C)C	inactive	
OCc1ccc(Cl)cc1Cl	inactive	
CCCCCCCCCCCCN1CCCCCC1=O		11.1 µM (active)
COC(C)(C)CCCC(C)CC=O (stereo not given)	inactive	
CCCC(=O)OC(C)(C)Cc1ccccc1	inactive	
CCC1(C)NC(=O)NC1=O (stereo not given)	inactive	
